Assay outcomes (PubChem)
M1 antag = blocks human M1 muscarinic receptor | P11229 | CHO-K1 hM1, Fluo-8 calcium fluorescence, ACh EC80 antagonist | inhibition, % at 3 µM | 360,000 compounds, 1.3% hits;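 active means percent inhibition above its own plate's cutoff, namely the mean of that plate's compound wells plus 3 SD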;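 further: peak over basal fluorescence ratio during 140 s after agonist addition; 0% = ACh EC80 plus DMSO and 100% = DMSO alone without agonist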
Target sequence (P11229 whole entry, looked up): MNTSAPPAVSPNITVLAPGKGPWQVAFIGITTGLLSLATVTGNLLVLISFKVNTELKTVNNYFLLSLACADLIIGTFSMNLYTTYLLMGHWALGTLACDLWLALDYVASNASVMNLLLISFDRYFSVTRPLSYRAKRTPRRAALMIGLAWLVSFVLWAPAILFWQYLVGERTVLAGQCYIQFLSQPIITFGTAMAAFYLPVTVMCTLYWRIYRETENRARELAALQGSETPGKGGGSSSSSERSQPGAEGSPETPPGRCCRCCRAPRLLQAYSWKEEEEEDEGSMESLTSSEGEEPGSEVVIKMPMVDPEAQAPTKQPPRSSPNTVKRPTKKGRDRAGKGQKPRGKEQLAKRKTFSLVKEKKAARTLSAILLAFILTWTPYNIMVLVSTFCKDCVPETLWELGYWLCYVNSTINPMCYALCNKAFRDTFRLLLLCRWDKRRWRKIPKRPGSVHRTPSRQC
CHO-K1 Ca antag = nonselective inhibitor or artifact in parental CHO-K1 cells; 360,000 compounds, 0.6% hits; ATP-induced calcium, Fluo-8 fluorescence; inhibition, % at 3 µM;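 active means inhibition above a per-plate cutoff, the plate's mean sample inhibition plus 3 SD, cut at about 24% in these data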;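 further: 0% = DMSO plus EC80 ATP and 100% = DMSO alone without ATP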
CHRM1 PAM = potentiates human M1 receptor response to acetylcholine; P11229; CHO-K1 hM1, Fluo-8 calcium fluorescence, ACh EC20; 0% = ACh EC20, 100% = maximal ACh; activation, % at 3 µM; 360,000 compounds, 0.088% hits; in the data active means activation above about 19%, passing the limit was not always enough
M1 ag = activates human CHRM1 receptor; CHO-K1 hM1, Fluo-8 calcium fluorescence, agonist mode; 0% DMSO, 100% acetylcholine EC100; activation, % at 3 µM; 360,000 compounds, 0.33% hits;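 active means activation above the run's mean compound activation plus 3 SD, cut at about 16% in these data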;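 further: peak over basal fluorescence ratio within a 140 s kinetic read after compound addition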
CHO-K1 Ca ag = counter-screen for M1 agonists: effect in parental CHO-K1 cells. Fluo-8 calcium fluorescence; scaled to maximal ATP response, vehicle zero. activation, % at 3 µM. 360,000 compounds, 0.48% hits. AID 602248; in the data active means activation above about 15%;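 further: untransfected CHO-K1 host cells lacking M1 receptor as counterscreen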
CHO-K1 Ca PAM = counter-screen for M1 PAMs: effect in parental CHO-K1 cells | ATP EC20, Fluo-8 calcium fluorescence; 0% at ATP EC20, 100% at ATP max | activation, % at 3 µM | 360,000 compounds, 0.02% hits | AID 602247;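 active means activation above the run cutoff, the mean activation of all test compounds plus 3 SD, cut at about 40% in these data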;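 further: peak over basal fluorescence ratio in a 140 s read after ATP addition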
* marks the source's active call; other numbers are inactive results. This is a sample that favours compounds with a hit; in the whole collection about 2.3% have one here.

SMILES	M1 antag	CHO-K1 Ca antag	CHRM1 PAM	M1 ag	CHO-K1 Ca ag	CHO-K1 Ca PAM
NS(=O)(=O)c1ccc(CCNC(=O)C(=O)NCC2OCCN2C(=O)c2ccc3c(c2)OCO3)cc1 (stereo not drawn)	-3	29*	14	-1	0	-14
CN(C)CCCOC(=O)c1ccc(Cl)cc1Cl	-4	-6	8	-6	0	8
Cc1ccc(S(=O)(=O)N2CCOC2CNC(=O)C(=O)NCc2cccnc2)cc1 (stereo not drawn)	-3	36*	2	-7	2	-10
CN(Cc1ccccc1)c1nc2c(c(=O)n(C)c(=O)n2C)n1CCCc1ccccc1	34*	11	-17	-3	3	10
O=C1N/C(=C/c2cccn2-c2ccc(F)cc2)C(=O)N1Cc1ccccc1F	-9	25*	12	2	-1	-13
O=c1oc2cc(O)ccc2cc1S(=O)(=O)c1ccccc1	-10	-20	8	-4	2	19
CCCS(=O)(=O)N1CCCC(C(=O)Oc2ccc(C)c(C)c2)C1 (stereo not drawn)	-11	7	2	-2	0	28
COc1cc2c3c(c1)c(N=NC(N)=S)c(O)n3C(C)(C)C=C2C	33*	-9	17	-3	0	-19
COc1ccc(S(=O)(=O)NCCSCc2ccco2)cc1	4	28*	4	-3	0	-7
CCOC(=O)Cc1cc(-c2ccc(F)cc2)nc2ccc3ccccc3c12	-1	-3	0	-5	0	13
CC1CC(C)CN(C(=O)COC(=O)c2ccc(N3CCCC3=O)cc2)C1 (stereo not drawn)	-13	-7	10	-3	1	10
CCN(CC)S(=O)(=O)c1cc(NC(=O)c2cc(-c3ccccn3)nc3ccccc23)ccc1C	30	-1	-8	-1	5	10
O=S(=O)(c1ccc(Cl)cc1)N1CCN(C(=S)NCC2CCCO2)CC1 (stereo not drawn)	9	-14	7	0	5	19
Cc1ccccc1OCCn1cc(C(=O)C(=O)N2CCOCC2)c2ccccc21	13	-9	-5	-5	23*	13
O=C(Nc1cc(Cl)cc2c1-c1ccc(Cl)cc1C2O)C(Cl)Cl (stereo not drawn)	-9	0	12	1	0	-11
CN1C[C@@H]2C[C@@H](C3=Cc4cc(Cl)ccc4OC3)N3CCC[C@@]23C1=O	-1	0	-15	-14	0	14
Clc1ccc(C(CCN2CCCC2)Cc2ccccc2)cc1 (stereo not drawn)	84*	-7	-35	-11	2	4
Cn1c(SCC(=O)Nc2cccnc2Cl)nc2ccccc21	-11	-2	6	1	2	2
O=C(c1cc(COc2cccc(C(F)(F)F)c2)on1)N1CCC(c2ccccc2)CC1	3	-13	-5	-2	1	-3
COC(=O)c1ccccc1NC(=O)COc1ccc2c(c1)OCO2	1	30*	-4	-4	2	-7
Oc1ccc(-c2cnc3c(Nc4cccc(OC(F)(F)C(F)F)c4)nccn23)cc1	0	1	-1	1	1	-4
CSc1cccc(NC(=S)N(CCCN2CCCC2)Cc2cccn2Cc2ccc(Cl)cc2)c1	7	1	-7	-3	2	8
CCN1CCc2c(sc(NC(=O)Nc3ccc(Cl)c(Cl)c3)c2C(N)=O)C1	63*	59*	-19	114*	95*	-10
COC(=O)c1cccc(NC(=O)Nc2ccc(Cl)c(Cl)c2)c1	43*	21	-23	4	16*	-7
COc1ccccc1N1C(=O)C2C(C(=O)c3ccccc3)=NN(c3ccc(Br)cc3)C2C1=O (stereo not drawn)	-6	30*	10	-1	31*	-1
SMILES	M1 antag	CHO-K1 Ca antag	CHRM1 PAM	M1 ag	CHO-K1 Ca ag	CHO-K1 Ca PAM
Nc1nc2ccccc2n1S(=O)(=O)c1ccc([N+](=O)[O-])cc1	30	-4	-31	-11	1	10
CCN(CC)c1ccc(/C=C(\C#N)c2ccccn2)cc1	10	26*	-13	-6	1	-16
O=C1c2cccc3c(O)ccc(c23)C(=O)N1Cc1ccccc1	70*	60*	-28	262*	149*	-10
CCOC(=O)C1CCCN(C(=O)c2cc(Cl)ccc2Cl)C1 (stereo not drawn)	-5	-33	2	19*	2	11
CCOC(=O)C1CCCN(C(=S)Nc2cccc(Cl)c2)C1 (stereo not drawn)	62*	4	-9	74*	13	13
COC(=O)c1ccccc1NC(=O)N1CCN(C/C=C/c2ccccc2)CC1	3	-22	-7	-9	1	16
CCc1nc2ccc(C(=O)NCc3ccc4c(c3)OCO4)cn2c1N(CC)Cc1cccc(Br)c1	-10	-15	1	-8	0	21
CCN1CCN(c2ccc(NC(=O)c3ccc(C#N)cc3F)cc2Cl)CC1	54*	8	-27	-8	3	3
Nc1nc(SCc2ccccn2)c2ncn(C3OC(CO)C(O)C3O)c2n1 (stereo not drawn)	-3	-11	4	0	1	9
COc1ccc(C(=O)NCc2cnn(C)c2C)cc1OC1CCN(C(C)C)CC1	-2	-16	5	-6	4	25
COc1ccc(C(=O)C[n+]2ccccc2/C=N/O)cc1	16	9	-21	-10	0	-7
Fc1ccccc1CSc1ccc(-c2ccco2)nn1	-11	-8	8	-6	0	16
O=C(Nc1ccc(N2CCOCC2)cc1)Nc1ccc2nc(-c3ccco3)c(-c3ccco3)nc2c1	33*	-1	-15	-2	0	-14
CN(C)CCNc1nc2sc3c(c2c(=O)n1Cc1ccccc1)CCCCC3	73*	12	-30	-11	13	4
COC(=O)c1cccc(NC(=S)Nc2ccc(Cl)c(Cl)c2)c1	14	26*	-6	5	8	-18
CC1CCCCN1CCNC(=O)CC1Oc2ccccc2NC1=O (stereo not drawn)	36*	-2	-24	-13	0	7
Cn1c(/C(C#N)=C/c2cccc(O)c2)nc2ccccc21	-17	-1	18	-5	0	12
